Screens deposited in PubChem by several laboratories.
The list is not random: actives were taken first. Their share in the collection is about 2.4%.
TMEM16A inh: mouse TMEM16A channel inhibition, primary screen; Q8BHY3; AID 588511; 310,000 compounds, 1.2% hits; HEK293 TMEM16A/YFP iodide influx fluorescence, ionomycin; normalized B-score (activity score, 25-100; higher = stronger inhibition) at 10 µM;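 active = ratio plate-corrected score three or more library SD toward inhibition, starting fluorescence score within five deviations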;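 note: score derived from kinetic fluorescence span divided by baseline fluorescence per well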
Target sequence (Q8BHY3 whole entry, looked up): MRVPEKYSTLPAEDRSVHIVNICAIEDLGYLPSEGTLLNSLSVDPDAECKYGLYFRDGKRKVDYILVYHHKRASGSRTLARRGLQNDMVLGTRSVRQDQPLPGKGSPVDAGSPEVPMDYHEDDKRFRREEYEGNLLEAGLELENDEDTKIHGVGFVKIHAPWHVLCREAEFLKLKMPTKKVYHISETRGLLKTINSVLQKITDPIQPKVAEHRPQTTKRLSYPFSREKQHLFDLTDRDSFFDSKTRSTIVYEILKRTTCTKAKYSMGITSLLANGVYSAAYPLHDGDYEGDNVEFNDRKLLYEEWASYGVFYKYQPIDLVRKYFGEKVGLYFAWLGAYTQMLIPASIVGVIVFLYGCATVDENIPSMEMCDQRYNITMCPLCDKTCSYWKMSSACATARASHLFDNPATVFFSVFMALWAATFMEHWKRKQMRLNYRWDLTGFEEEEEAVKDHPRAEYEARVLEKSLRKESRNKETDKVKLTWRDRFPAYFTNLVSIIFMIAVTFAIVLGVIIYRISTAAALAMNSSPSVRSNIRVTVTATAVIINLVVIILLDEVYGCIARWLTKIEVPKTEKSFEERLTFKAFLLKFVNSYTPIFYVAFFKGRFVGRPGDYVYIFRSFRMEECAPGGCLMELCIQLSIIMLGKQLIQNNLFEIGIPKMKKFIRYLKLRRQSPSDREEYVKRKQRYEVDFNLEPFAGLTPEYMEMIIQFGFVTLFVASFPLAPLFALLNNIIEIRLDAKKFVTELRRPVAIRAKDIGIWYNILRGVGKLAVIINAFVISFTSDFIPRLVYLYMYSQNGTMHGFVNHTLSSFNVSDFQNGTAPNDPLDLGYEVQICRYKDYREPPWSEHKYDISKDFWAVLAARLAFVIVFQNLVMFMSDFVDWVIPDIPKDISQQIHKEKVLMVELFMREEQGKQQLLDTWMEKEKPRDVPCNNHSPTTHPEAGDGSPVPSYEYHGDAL
m5-HT2A agonist: activates the mouse 5-HT2A serotonin receptor | P35363 | CHO-K1 mHTR2A beta-arrestin complementation, luminescence; percent of 30 µM serotonin response | activation, % at 7.6 µM | 360,000 compounds, 0.66% hits | AID 624169;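 active = activation above a run cutoff, the mean activation of all tested compounds plus 3 SD, cut at about 14% in these data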;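 note: 0% = plate median of compound wells and 100% = 30 µM serotonin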
NOD2 RIPK2 PPI: blocks binding of human NOD2 to RIPK2. O43353. CHO BLA complementation NOD2-RIPK2, CCF4 ratio. inhibition, % at 4.98 µM. 360,000 compounds, 0.38% hits; in the data active = inhibition above about 21%;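 note: 0% = vehicle only and 100% = reference blocker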
TLR9-MyD88 inh: inhibitors of human TLR9-MyD88 binding; 340,000 compounds, 0.21% hits; CHO BLA complementation TLR9-MyD88, CCF4 FRET ratio; inhibition, % at 4.98 µM; Q9NR96+Q99836;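 active = inhibition above the mean over all tested compounds plus 3 SD, cut at about 21% in these data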;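 note: 0% = DMSO only wells and 100% = clavulanate BLA inhibitor control wells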
ANO1 activ: activates or potentiates the mouse TMEM16A chloride channel; AID 623877; Q8BHY3; 340,000 compounds, 0.3% hits; B-score at 10 µM; HEK293 TMEM16A/YFP-H148Q/I152L, iodide quench fluorescence; stronger effect = lower value;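 active = fluorescence-ratio B-score plate-corrected deviation score at least 3 library SD below zero, with starting fluorescence score within 5 deviations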;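 note: channel opened by trigger with iodide after compound preincubation; score built on the fluorescence ratio of max minus min over baseline; more negative score means more quench and so TMEM16A activation or potentiation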
TLR4 MyD88 comp: blocks binding of human TLR4 to MyD88; O00206+Q99836; 200,000 compounds, 0.18% hits; inhibition, % at 8.4 µM; AID 861; HeLa CL3-4 TLR4/MyD88 BLA complementation, FRET ratio; in the data active = inhibition above about 25%;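 note: 0% = vehicle and 100% = reference inhibitor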
MOR ag counter: OPRM1 agonism in mouse HTR2A counterscreen; shares compounds with m5-HT2A agonist; U2OS OPRM1 beta-arrestin PathHunter, luminescence; DMSO 0%, DAMGO 9.3 µM 100%; activation, % at 9.3 µM; 2,300 compounds, 5.3% hits;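 active = mean activation above the mean of DMSO-only wells plus 3 SD, cut at about 0.5% in these data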
HTR2A ag conf: mouse HTR2A agonism confirmed; CHO-K1 PathHunter beta-arrestin recruitment, luminescence; DMSO 0%, 30 µM serotonin 100%; 2,300 compounds, 19% hits; shares compounds with m5-HT2A agonist; activation, % at 7.6 µM; AID 624381;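 active = mean activation across triplicates above the hit threshold derived in the original primary screen, cut at about 15% in these data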
Active calls of the source: *; i = inactive; · = no result shown; ! = not active in a repeat.

SMILES	TMEM16A inh	m5-HT2A agonist	NOD2 RIPK2 PPI	TLR9-MyD88 inh	ANO1 activ	TLR4 MyD88 comp	MOR ag counter	HTR2A ag conf
O=C(C1=C[C@@H](c2ccc(Br)cc2)C[C@@H](OCCCCO)O1)N1CCOCC1	i	-3	4	8	i	-1	·	·
CCOc1ccc(-n2c(=S)sc3c(=O)[nH]c(SCC(=O)NCC4CCCO4)nc32)cc1 (configuration not stated)	i	2	-3	-6	i	-12	·	·
N#CC(=C(O)COC(=O)c1ccc2c(c1)OCCO2)c1nc2ccccc2[nH]1	·	3	-3	-2	i	·	·	·
COc1ccc(OC)c(CCNC(=O)c2ccc(NC3=NC4CS(=O)(=O)CC4S3)cc2)c1 (configuration not stated)	i	17*	-21	-5	i	·	0	0
CCOC(=O)c1ccc(NC(=S)Nc2ccccc2N)cc1	i	·	·	·	·	·	·	·
CCOC(=O)c1sc2nc(C)nc(NCCc3ccc(S(N)(=O)=O)cc3)c2c1C	i	2	-3	-7	i	·	·	·
Cc1ccc(C(=O)N2CCN(Cc3ccc4c(c3)OCO4)CC2)o1	i	20*	0	-1	i	-3	-1	12
CN1CCC(N(C)C(=O)COc2ccccc2-c2ccccc2)CC1	i	18*	-10	-8	i	9	-1	4
COc1ccc(CCC(=O)NNC(=O)Cn2nc(C)cc2C)cc1	i	17*	-4	-6	i	·	-1	-7
COC(CNC(=O)c1ccc2c(c1)nc(C)n2-c1cccc(F)c1)OC	i	0	2	8	i	4	·	·
CS(=O)(=O)N(CC(=O)Nc1c(F)cccc1F)Cc1ccccc1	i	1	4	-9	i	·	·	·
COc1ccc(C2Nc3ccccc3NC3=C2C(=O)CC(C)(C)C3)cc1OC (configuration not stated)	i	17*	-2	-1	i	·	0.7*	8
COc1ccc(NC(=O)c2sccc2-n2cccc2)cc1	i	5	-11	19	i	-22	·	·
COc1cc(C[C@@H](C)[C@@H](C)Cc2ccc(O)c(OC)c2)ccc1O	·	7	-8	0	i	·	·	·
C=CCSc1nc(-c2ccccc2)c(C#N)c(=O)[nH]1	i	0	-1	3	i	24	·	·
Cc1ccc(S(=O)(=O)N2CCOCC2)cc1NC(=O)COC(=O)c1ccc2c(c1)OCCO2	i	17*	4	-3	i	6	-1	-3
O=C(NC1CCCC1)C1CCCN1S(=O)(=O)c1cccc2cccnc12 (configuration not stated)	i	22*	-4	-1	i	-7	0	-1
Cc1ccc(-c2nc(CS(=O)(=O)CC(=O)NCCN3CCOCC3)c(C)o2)cc1	i	-2	2	-11	i	·	·	·
COC(=O)CCCC1=CC2=C(c3ccccc3)C(=O)C(C)(OC(=O)C3CCCC3)C(=O)C2=CN1CCc1ccccn1 (configuration not stated)	i	15*	0	-10	i	·	0	-5
COCCNC(=O)CNC(=O)c1nn(-c2ccc(OC)c(Cl)c2)c(=O)c2ccccc12	i	10	-10	6	i	4	·	·
CCC(OC(=O)c1nsc(Cl)c1Cl)C(=O)NCc1cccs1 (configuration not stated)	i	27*	-4	1	i	2	-1	-3
CCc1ccc(OCC(O)CN2CCN(c3ccccc3)CC2)cc1 (configuration not stated)	i	15*!	-5	-4	i	-3	0	29*
Cc1c(Cl)cccc1NC(=O)COC(=O)Cc1ccsc1	·	16*	-7	8	i	·	0	7
Cc1ccc(S(=O)(=O)Nc2ccc3c(c2)CC(=O)N([C@H](C)CO)C[C@@H](C)[C@H](CN(C)Cc2ccc(-c4ccccc4)cc2)O3)cc1	·	19*	6	3	i	·	-1	18*
CC1(c2ccc(OC(F)F)cc2)NC(=O)N(CC(=O)Nc2cccc(S(N)(=O)=O)c2)C1=O (configuration not stated)	i	7	-4	0	i	·	·	·
